The values that follow come from PubChem BioAssay (NCATS).

Each structure is given as a SMILES string. Results filed as inconclusive are left out. The source made the active and inactive calls. Calls come from the whole dose curve; as a rule, active = well fitted inhibition curve with a large enough effect; inconclusive = small, poorly fitted or top-dose-only effect; inactive = flat fitted curve, though single readings scatter.

The nature of this assay: P-glycoprotein substrates identified in KB-8-5-11 adenocarcinoma cell line, qHTS therapeutic library screen (AID 1346987). Note: nearly all actives have a fitted effect of over 65% in size. The conditions noted are these: KB-8-5-11 (P-gp overexpressing) viability, CellTiter-Glo, 72 h; series mostly up to 44.5 µM. An excerpt:
The ATP-binding cassette transporters P-glycoprotein (P-gp) is known to limit brain penetration of many chemotherapy drugs. […] As such, we developed a high-throughput screen (HTS) to identify substrates of P-gp from a series of chemical libraries including the National Center for Advancing Translational Sciences Pharmaceutical Collection NPC, 2,816 compounds), testing a total of 10,804 compounds, most of which have known mechanisms of action. We used the CellTiter-Glo viability assay to test library compounds against the parental KB-3-1 human cervical adenocarcinoma cell line and the colchicine-selected sub-line KB-8-5-11 that over-expresses P-gp. KB-8-5-11 cells were also tested in the presence of a P-gp inhibitor (tariquidar) to assess reversability of transporter-mediated resistance. Of the tested compounds, a total of 90 P-gp substrates were identified including 55 newly identified P-gp substrates. Substrates were confirmed using an orthogonal killing assay against HEK-293 cells transfected with P-gp. As exemplars, we confirmed that […] (cyclin-dependent kinase inhibitor); AT9283, (Janus kinase 2/3 inhibitor); ispinesib (kinesin spindle protein inhibitor); gedatolisib (PKI-587, phosphoinositide 3-kinase/mammalian target of rampamycin inhibitor); GSK-690693 (AKT inhibitor); and KW-2478 (heat shock protein 90 inhibitor) were substrates , and direct ATPase stimulation was assessed. ABCG2 was also found to confer high levels of resistance to AT9283, GSK-690693 and gedatolisib, while ispinesib, AT7519 and KW-2478 were weaker substrates.
The HeLa derivative cell line, KB-3-1, and its colchicine-selected, P-gp-overexpressing subline, KB-8-5-11 were maintained in DMEM with 10% FCS and Pen/Strep with glutamine at 37 degree C in 5% CO2. For KB-8-5-11 cells, colchicine was added to the medium at a concentration of 100 ng/mL. HEK-293 cells transfected with empty vector (pcDNA) or vector containing human ABCB1 (MDR-19) or ABCG2 (R-5) have been described previously (Robey, Lin, Qiu, Chan & Bates, 2011) and were maintained in EMEM supplemented with 10% FCS, Pen/Strep and glutamine with 2 mg/ml G418 to select for the expression of the transporter. Cultures were confirmed to be free of mycoplasma infection using the MycoAlert Mycoplasma Detection Kit (Lonza, Walkersville, MD). For the screen, assay medium was identical to culture medium except for KB-8-5-11 where colchicine was excluded from the medium.
All cell lines were plated into 1536-well plates at 500 cells/well in 5 uL media. Compounds were then pinned in dose-response using a 1536-head pin tool (Kalypsis, San Diego, CA) and plates were incubated at 37 degree C in 5% CO2 for an additional 72 h. CellTiter-Glo reagent (Promega) was dispensed into the wells, incubated for 5 min and luminescence was read on a ViewLux instrument (Perkin-Elmer). Cytotoxic compounds were defined as those that yielded a curve class of -1.1, -1.2, -2.1, -2.2, -2.3, or -2.4, a maximum response of >50% and an AC50 of < 10 uM. Cherry-picked hits from screening analysis were tested with both the KB pair of cell lines, and the pcDNA (empty vector control) and MDR-19 (P-gp overexpressing) pair were tested, in the absence and presence of tariquidar.
Regarding `NNc1nnc(NN)c2ccccc12`, the outcome was inactive.
The entry for `Cc1cc(=O)[nH]c(=S)[nH]1` is “inactive”.
The same measure for `CC(=O)N[C@@H](Cc1ccc(O)cc1)C(=O)O`: “inactive”.
For `CC(C)=CCC[C@@](C)(O)[C@H]1CC=C(C)CC1`, the result was inactive.
The entry for `Nc1ccc(S(=O)(=O)c2ccc(N)cc2)cc1` is “inactive”; for `CC(=O)Nc1ccccc1` it is “inactive”.
The same measure for `O=C(O)Cc1ccc(CCNS(=O)(=O)c2ccc(Cl)cc2)cc1`: “inactive”; for `O=C(O)CCCc1ccccc1`: “inactive”.
The same measure for `NC(=O)CCCCC1CCSS1` (stereo not given): “inactive”.
As to `CC(=O)[C@@]1(O)CC[C@H]2[C@@H]3C[C@H](C)C4=CC(=O)C=C[C@]4(C)[C@@]3(F)[C@@H](O)C[C@@]21C`, the molecule was called inactive.
`CCN[C@H]1CN(CCCOC)S(=O)(=O)c2sc(S(N)(=O)=O)cc21`: the molecule was called inactive.
In the case of `Cc1c(I)c(=O)n(-c2ccccc2)n1C`, the call was inactive.
The same measure for `CC(=O)Nc1ccc(C(=O)O)cc1`: “inactive”; for `Nc1ccc(C(=O)Oc2ccccc2)c(O)c1`: “inactive”; for `COc1ccc(-c2cc(=O)c3c(O)cc(O[C@@H]4O[C@H](CO[C@@H]5O[C@@H](C)[C@H](O)[C@@H](O)[C@H]5O)[C@@H](O)[C@H](O)[C@H]4O)cc3o2)cc1O`: “inactive”.
In the case of `Cc1ccc(S(=O)(=O)NC(=O)NC2CCCCC2)cc1`, the molecule was called inactive.
Regarding `O=C(NCCCN1CCOCC1)c1ccc(Cl)cc1`, the call was inactive.
`COC(=O)c1ccc(O)cc1`: the result was inactive.
With `O=C(O)c1cc(=O)c2ccccc2o1`, the outcome was inactive.
On to `OCc1ccc(Cl)cc1Cl`, for which the molecule was classed as inactive.
`Cc1cccc(C)c1NC(=O)CC12CCCN1CCC2`: the result was inactive.
The same measure for `O=C(Cn1ccnc1[N+](=O)[O-])NCc1ccccc1`: “inactive”; for `CC1(C)[C@@H](OC(=O)CCC(=O)O)CC[C@]2(C)[C@H]3C(=O)C=C4[C@@H]5C[C@@](C)(C(=O)O)CC[C@]5(C)CC[C@@]4(C)[C@]3(C)CC[C@@H]12`: “inactive”.
In the case of `CC[N+](CC)(CC(=O)Nc1c(C)cccc1C)Cc1ccccc1`, the outcome was inactive.
With `CCCCCCCCCCCCCCCCC(C(=O)O)C(O)(CC(=O)O)C(=O)O` (stereo not given), the call was inactive.
With `Cc1ccsc1C(=CCCN1CCC[C@@H](C(=O)O)C1)c1sccc1C`, the molecule was classed as inactive.
As for `COc1ccc2cc(CCC(C)=O)ccc2c1`, the outcome was inactive.
Take `CN(C(=O)c1c(O)c2ccccc2n(C)c1=O)c1ccccc1`: the result was inactive.
Consider `C[C@@H](N)C(=O)O`, for which the call was inactive.
Turning to `NS(=O)(=O)c1ccc(NC(=O)CCC(=O)O)cc1`, the result was inactive.
Turning to `O=C(NCN1CCOCC1)c1cnccn1`, the molecule was classed as inactive.
As to `C=CCSCC1Nc2cc(Cl)c(S(N)(=O)=O)cc2S(=O)(=O)N1` (stereo not given), the call was inactive.
Regarding `C/C(=C(\CCO)SS/C(CCO)=C(\C)N(C=O)Cc1cnc(C)nc1N)N(C=O)Cc1cnc(C)nc1N`, the molecule was called inactive.
For `Cc1ncc(CO)c(CN)c1O`, the call was inactive.
The same measure for `Cc1cccc(Nc2ccccc2C(=O)O)c1C`: “inactive”; for `CCN(CC)S(=O)(=O)c1ccc(C(=O)O)cc1`: “inactive”.
For `O=C(O)[C@@H]1[C@H]2C[C@H]3c4[nH]c5ccccc5c4CCN3C[C@@H]2CC[C@@H]1O`, the molecule was classed as inactive.
With `O=c1[nH]c(=O)n([C@H]2C[C@H](O)[C@@H](CO)O2)cc1I`, the molecule was classed as inactive.
In the case of `CC(=O)Nc1ccc(OCCOCCOc2ccc(NC(C)=O)cc2)cc1`, the outcome was inactive.
Regarding `CCOC(=O)[C@H](CCc1ccccc1)N[C@@H](C)C(=O)N1CCC[C@H]1C(=O)O`, the outcome was inactive.
